# Source: PubChem BioAssay AID431 (Sanford-Burnham Center for Chemical Genomics, 2006)
# Out of some 63,000 compounds screened, about 1,100 (1.7%) were called active.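 How the source made its calls: active means compounds whose percent cytotoxicity in the single-dose primary screen, scaled between solvent and toxic-drug controls, exceeds 50; inactive means the rest.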 What follows is part of a selection rich in actives, with near analogues and random picks from the rest. Entries with a potency or affinity are not part of this list.
# Test: viability loss of HPDE-C7K cells – cell-based, fluorescence, HTS, primary screen (AID 431);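 further: 0% = DMSO solvent wells and 100% = doxorubicin-treated wells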
# Details: HPDE-C7K KRASV12 cells, Alamar Blue viability, 48 h; at 10 µM; hits give high values
row,Structure (SMILES),cytotoxicity
1,Cc1nonc1NC(=O)CSc1nc2cc(Cl)ccc2c2c1CCCC2,36.2% (inactive)
2,CCOC(=O)c1sc2nc(NC(=O)C3CCCCC3)sc2c1C,68.2% (active)
3,CCCCn1c(C(C)NC(=O)CCC)nc2ccccc21 (centres undefined),2.5% (inactive)
4,O=C(O)c1c(-c2ccccc2)c2oc3ccccc3c2[nH]c1=O,81.6% (active)
5,CC(C)C(=O)Nc1c2c(nc3ccccc13)N(C)CC2,-4% (inactive)
6,CC(C)Sc1nc(SCC(=O)NCc2ccco2)c2c3c(sc2n1)COC(C)(C)C3,0.4% (inactive)
7,Cc1occc1C(=O)Nc1cccc(C(=O)NCc2ccccc2)c1,-17.7% (inactive)
8,CCOC(=O)c1csc(NC(=O)c2ccccc2)n1,-0.2% (inactive)
9,COC(=O)c1cn(CC(=O)N2CCCCCC2)c2ccccc12,3.6% (inactive)
10,Cc1ccccc1-c1nc(CS(=O)(=O)CC(=O)NCc2ccc3c(c2)OCO3)c(C)o1,14.4% (inactive)
11,CC(C)(C)c1ccc(C(O)CCCN2CCC(C(O)(c3ccccc3)c3ccccc3)CC2)cc1 (centres undefined),121% (active)
12,COCCCNc1nc2c(c(=O)[nH]c(=O)n2C)n1CCCc1ccccc1,-3.8% (inactive)
13,CCOC(=O)c1[nH]c2ccc(OCC)cc2c1NC(=O)CN1CCN(c2ccccn2)CC1,0.9% (inactive)
14,COc1ccc(N(CC(=O)Nc2cc(C)ccc2OC)S(=O)(=O)c2c(C)noc2C)cc1,9.5% (inactive)
15,CCCSCCCNC(=O)Cn1cc2c(n1)CCC(C)C2 (centres undefined),4.6% (inactive)
16,Cn1nnnc1CCOCCc1nnnn1C,14.6% (inactive)
17,Nc1c(S(=O)(=O)c2cccs2)c2nc3ccccc3nc2n1Cc1cccs1,-15.3% (inactive)
18,COc1ccc(-n2nnnc2SCC(=O)NCCc2ccc(OC)c(OC)c2)cc1,-3.9% (inactive)
19,COc1cc(C2C(C(C)=O)=C(C)Nc3ncnn32)ccc1O (centres undefined),2.2% (inactive)
20,O=C(Nc1ccc(Cl)cn1)c1cc2ccccc2o1,-4.1% (inactive)
21,CS(=O)(=O)c1ccc2nc(NC(=O)c3cccs3)sc2c1,3% (inactive)
22,O=C1CC(c2cccs2)c2cc3c(cc2N1)OCCO3 (centres undefined),2.9% (inactive)
23,CCCc1c(C(=O)OCC)[nH]c2c1C(=O)CCC2,10% (inactive)
24,Cn1c(Cl)cnc1C1CC(=O)c2cc(Cl)ccc2O1 (centres undefined),67.1% (active)
25,COc1ccc(CNC(=O)C2CCCN2S(=O)(=O)c2ccc(S(=O)(=O)N(C)C)cc2)cc1 (centres undefined),-14.8% (inactive)

row,Structure (SMILES),cytotoxicity
1,CCOC(=O)C1CCN(C(=O)c2ccc(Cl)c(Cl)c2)CC1,-6.5% (inactive)
2,Cc1ccc2c(c1)[nH]c1c(N3CCN(Cc4ccccc4)CC3)ncnc12,107% (active)
3,CN(C)c1ccc(C(=O)c2ccc(N(C)C)c(N)c2)cc1N,46% (inactive)
4,COc1ccc(N2CCN(C(=O)c3cc4c(-c5cccc(OC)c5)nn(C)c4s3)CC2)cc1,15.7% (inactive)
5,COc1cc(C2Nc3cccc4cccc(c34)N2)cc(OC)c1O,41.5% (inactive)
6,CCC(=O)N/C=C/n1cnc2cc(C(F)(F)F)ccc21,15.3% (inactive)
7,CCC(C)NC(=O)CN(c1ccc2c(c1)OCO2)S(=O)(=O)c1c(C)n[nH]c1C (centres undefined),3.1% (inactive)
8,Cc1ccc(-n2c(SCC(=O)NCc3ccco3)nc3sc(C)c(C)c3c2=O)cc1,-4% (inactive)
9,CCOC(=O)c1c(NC(C)=O)no[n+]1[O-],-10.4% (inactive)
10,Cc1nnc(C)n1/N=C/c1cc(Br)ccc1O,-18.8% (inactive)
11,CCOc1ccc2[nH]c(=O)c(CN(CCOC)C(=O)N3CCOCC3)cc2c1,5.7% (inactive)
12,COc1ccc(-c2nnc(Nc3nc4c(OC)cccc4s3)o2)cc1,59.3% (active)
13,Cc1cccc(C)c1NC(=O)CSc1nnc(Cn2nnc(-c3ccccc3)n2)n1-c1ccccc1,-8.4% (inactive)
14,CCN(CC)c1ccc(-c2nn3c(-c4cccnc4)nnc3s2)cc1,56.4% (active)
15,Cc1ccc(Nc2nc(CSc3nnnn3-c3ccccc3)cs2)cc1,39.8% (inactive)
16,COc1cc2[nH]c(=O)n(CCCCCC(=O)NCCCN3CCC(C)CC3)c(=O)c2cc1OC,-6.7% (inactive)
17,COc1cc(C2CC(=O)c3cnc(NC(=O)COc4ccccc4)nc3C2)cc(OC)c1OC (centres undefined),-19.4% (inactive)
18,O=C(Nc1ccc2c(c1)OCCO2)c1ccc(Br)c(S(=O)(=O)N2CCOCC2)c1,-7.9% (inactive)
19,O=C(Oc1ccc2c(c1)OCO2)c1cc2c(s1)CCC2,66.1% (active)
20,Cc1c(-c2ccccc2)nc(N)c(C#N)c1-c1ccco1,-7.4% (inactive)
21,COc1ccc(CCNC(=O)CSc2nnnn2-c2ccccc2OC)cc1OC,6.4% (inactive)
22,CN1CCN(c2ncnc3c2sc2nc(N4CCCC4)c4c(c23)CC(C)(C)OC4)CC1,-9.3% (inactive)
23,Cc1ccc(S(=O)(=O)NC(=NCC(=O)O)c2ccccc2)cc1,5.9% (inactive)
24,CC1(C)OC(=O)C2(Cc3ccccc3N3CCCCC32)C(=O)O1 (centres undefined),-0.5% (inactive)
